Our source for the AC50 and outcome values is PubChem BioAssay (EPA / NIEHS).

Test [1] is described as follows: CEETOX_H295R_TESTO_noMTC: CeeTox H295R High-throughput Steroidogenesis Assay for Testosterone (TESTO), maximum tolerated concentration (MTC) filtered results only (AID 2283924). Particulars: actives raise or lower the signal. Summed up: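 H295R cells prestimulated 48 h with 10 uM forskolin, then exposed 48 h to chemicals in 0.1% DMSO final. Testosterone in medium quantified by MTBE extraction and HPLC-MS/MS; bidirectional fit versus DMSO, concentrations […] filtered by MTT-based maximum tolerated concentration.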

The target in test [2] is PGR (gene 5241) (UniProt P06401). Description: TOX21_PR_BLA_Followup_Agonist_ratio: Tox21 HEK293 Progesterone Receptor (PR) Agonism Beta-lactamase Follow-Up Assay, Ratio (AID 2283933; active = hit-call score of the fitted dose curve at least 0.9, where 1 is the maximum). Summed up:
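Agonist-mode follow-up in HEK293T cells carrying a UAS-driven beta-lactamase reporter, grown in 2% charcoal-stripped serum. Compounds act for 16 hr; activity is the ch2/ch1 cleavage ratio, with same-well CellTiter-Glo viability run in parallel.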

Test [3] shares this target. The experiment in a line: TOX21_PR_LUC_Followup_Agonist: Tox21 HEK293 Progesterone Receptor (PR) Agonism Luciferase Follow-Up Assay (AID 2283937). An outline of the steps:
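Agonist mode: reporter cells carrying PR-A and luciferase are treated 16 h with test compounds at 37C. Luciferase induction is measured by luminescence and fitted upward against DMSO.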

Structures are written as SMILES. Inconclusive results are not listed. Activity calls are given as the source filed them. The calls were made as follows, unless noted: active = hit-call score of the fitted dose curve at least 0.9, where 1 is the maximum; inactive = score below 0.9.

PGR (gene 5241), sequence (P06401 whole entry, looked up): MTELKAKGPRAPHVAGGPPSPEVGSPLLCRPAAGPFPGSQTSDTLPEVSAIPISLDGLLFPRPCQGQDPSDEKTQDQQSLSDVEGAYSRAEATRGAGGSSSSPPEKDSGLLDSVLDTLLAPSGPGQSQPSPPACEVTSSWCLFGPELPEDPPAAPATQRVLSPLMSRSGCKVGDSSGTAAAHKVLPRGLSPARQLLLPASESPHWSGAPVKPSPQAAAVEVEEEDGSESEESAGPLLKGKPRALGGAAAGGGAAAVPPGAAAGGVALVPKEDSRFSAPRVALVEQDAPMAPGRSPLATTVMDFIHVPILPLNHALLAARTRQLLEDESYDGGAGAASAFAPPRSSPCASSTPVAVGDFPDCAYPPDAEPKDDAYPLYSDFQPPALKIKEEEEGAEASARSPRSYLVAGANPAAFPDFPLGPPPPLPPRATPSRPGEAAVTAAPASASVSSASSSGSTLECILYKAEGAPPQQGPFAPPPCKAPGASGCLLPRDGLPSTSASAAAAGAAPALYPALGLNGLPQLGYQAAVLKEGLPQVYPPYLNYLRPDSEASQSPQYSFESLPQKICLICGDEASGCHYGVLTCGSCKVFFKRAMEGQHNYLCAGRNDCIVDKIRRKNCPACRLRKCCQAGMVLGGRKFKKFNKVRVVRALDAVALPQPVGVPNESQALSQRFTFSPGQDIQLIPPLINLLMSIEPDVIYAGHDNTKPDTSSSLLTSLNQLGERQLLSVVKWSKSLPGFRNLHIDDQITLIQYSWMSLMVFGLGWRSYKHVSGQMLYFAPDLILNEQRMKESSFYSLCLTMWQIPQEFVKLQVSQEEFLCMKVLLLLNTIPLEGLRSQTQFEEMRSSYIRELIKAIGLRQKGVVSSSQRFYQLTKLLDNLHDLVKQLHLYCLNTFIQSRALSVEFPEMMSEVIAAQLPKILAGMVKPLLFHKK

Take `COc1ccc(C(=O)/C(Br)=C\C(=O)O)cc1`: in test [1], the concentration at half-maximal activity (AC50) was 83.6 µM (active).

Regarding `N#Cc1ccc(C(c2ccc(C#N)cc2)n2cncn2)cc1`, in test [1], the result was inactive.

On to `Oc1ccc(-c2ccccc2)c(Cl)c1`, for which the outcome in the test with PGR (gene 5241) [2] and with PGR (gene 5241) [3] was inactive.

On to `c1ccc2c(c1)[nH]c1ccccc12`, for which the result in the test with PGR (gene 5241) [2] and in the test with PGR (gene 5241) [3] was inactive.
